Measured values published in PubChem BioAssay AID1903 (Southern Research Specialized Biocontainment Screening …, 2009).
The whole screen tested about 310,000 compounds, of which about 1,200 (0.39%) were called active. The rule behind the calls is not given here. These entries were drawn from the full list. Potency and affinity values are given separately.

molecular target: Large T antigen (Simian virus 40) (UniProt P03070); experiment: TAg ATPase/helicase activity blockers – biochemical (AID 1903); conditions: SV40 large T antigen ATPase/helicase inhibition assay; at 20 µM; hits give high values
Sequence (P03070 whole entry, looked up): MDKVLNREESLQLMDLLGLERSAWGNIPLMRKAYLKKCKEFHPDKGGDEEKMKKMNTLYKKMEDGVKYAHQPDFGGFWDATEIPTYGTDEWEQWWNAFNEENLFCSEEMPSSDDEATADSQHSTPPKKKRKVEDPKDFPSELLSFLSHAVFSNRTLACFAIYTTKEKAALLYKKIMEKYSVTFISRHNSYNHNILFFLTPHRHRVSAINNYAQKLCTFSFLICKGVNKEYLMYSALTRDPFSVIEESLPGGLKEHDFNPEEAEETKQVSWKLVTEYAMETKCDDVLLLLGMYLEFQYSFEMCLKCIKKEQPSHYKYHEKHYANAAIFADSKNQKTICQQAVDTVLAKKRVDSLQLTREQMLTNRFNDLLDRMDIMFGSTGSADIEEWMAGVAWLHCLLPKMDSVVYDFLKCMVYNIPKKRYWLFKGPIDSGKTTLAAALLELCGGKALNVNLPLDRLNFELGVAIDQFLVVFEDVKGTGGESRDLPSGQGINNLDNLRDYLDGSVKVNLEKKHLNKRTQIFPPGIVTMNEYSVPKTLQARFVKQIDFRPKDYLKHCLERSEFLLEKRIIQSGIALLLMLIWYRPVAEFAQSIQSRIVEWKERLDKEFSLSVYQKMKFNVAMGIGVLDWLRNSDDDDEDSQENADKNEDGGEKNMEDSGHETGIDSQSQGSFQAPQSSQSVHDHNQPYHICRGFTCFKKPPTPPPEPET

inhibition, inactive:
COc1ccc(C(=O)NCc2nnc(SCC(=O)Nc3nnc(C)s3)o2)cc1 11.2%, Cc1ccc(S(=O)(=O)NCC(=O)N(CC(=O)NC2CCCC2)c2ccc3c(c2)OCCO3)cc1 6.71%, CCOc1c(C)cnc2c1c(=O)n(Cc1c(F)cccc1Cl)c(=O)n2C 18.6%, CCOc1ccc(N2C(N)=NC(N)=NC2(C)C)cc1 2.99%, COc1ccc(N2Nc3n[nH]c(N)c3N2)cc1 34.9%, COc1ccc(NC2=CC(c3ccc(OC)cc3)N(c3ccc(OC)cc3)C2=O)cc1 (stereo unspecified) 11.9%, Cc1cc(NS(=O)(=O)c2cccs2)no1 -2.38%, CC(=O)Nc1cccc(NC(=O)CSc2ncc(C(=O)Nc3ccccc3)c(=O)n2C)c1 19.6%, Fc1ccccc1COc1ccc(Br)cc1CNCC1CCCO1 (stereo unspecified) 4.34%, Cc1cccc(N2C(=O)c3ccc(Br)cc3C2=O)n1 8.73%, Cc1cccc(N2C(=O)c3ccccc3C2=O)n1 4.5%, Cc1csc(NC(=O)c2cc(=O)[nH]c3ccccc23)n1 5.64%, CN(C)S(=O)(=O)c1ccc(Cl)c(NC(=O)CN2CCNC(=O)C2)c1 5.76%, Cc1ccc(C)c(NC(=O)C(Sc2nc3ccccc3c(=O)n2CC(C)C)c2ccccc2)c1 (stereo unspecified) 4.6%, COc1ccc(C)cc1CN1C(=O)c2ccccc2C1=O 2.66%, COc1ccc(C=O)cc1CN1C(=O)c2ccccc2C1=O 0.06%, COc1ccc(CN2CC(C(=O)N3CCOCC3)CC2=O)cc1 (stereo unspecified) 13.7%, Cc1c(NC(=O)c2ccc(-c3ccc([N+](=O)[O-])cc3Cl)o2)c(=O)n(-c2ccccc2)n1C 7.53%, O=C1NC(=S)S/C1=C/c1ccc(OC(=O)c2ccco2)cc1 12%, CC1=NN2C(=N)/C(=C\c3ccc(SCc4ccccc4)o3)C(=O)N=C2S1 15.7%, N=C1/C(=C\c2ccc(SCc3ccccc3)o2)C(=O)N=C2SC=NN12 -0.34%, CCC1=NN2C(=N)/C(=C\c3ccc(SCc4ccco4)o3)C(=O)N=C2S1 0.38%, O=C(O)CN1C(=O)/C(=C/c2ccc(SCc3ccccc3)o2)SC1=S 12.4%, CCS(=O)(=O)C1=NN2C(=N)/C(=C\c3ccc(SCc4ccco4)o3)C(=O)N=C2S1 59.6%, Cc1ccc(-c2nnc(SC(C)C(=O)NCC3CCCO3)nc2-c2ccc(C)cc2)cc1 (stereo unspecified) 7.01%, Cn1c(=O)n(CCOc2ccc(Cl)cc2Cl)c2ccccc21 24.1%
